Holding throughout (experiment): MAPPIT interaction score (arbitrary units); higher = stronger binary interaction signal, active = hit call of the paper
The target of one assay is Caf1-55. Conditions: pair source set: Lit-BM-16;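 active = MAPPIT score above the 99th percentile of random reference set scores in the same batch; inactive = at or below it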.
Another assay addresses Rph. The conditions noted are these: MAPPIT configuration: N-C; pair source set: RRS.
The target of another assay is Caper. The conditions noted are these: MAPPIT configuration: N-N; pair source set: DPIM.
The target in the next assay is CHES-1-like. The conditions noted are these: MAPPIT configuration: N-C; pair source set: screen_4.
A further assay deals with Mf. The conditions noted are these: MAPPIT configuration: N-C; pair source set: screen_3.
Another assay concerns the target mri. The conditions noted are these: MAPPIT configuration: N-N; pair source set: screen_1.
A further assay deals with CSN4. Conditions: MAPPIT configuration: N-C; pair source set: Lit-BM-16.
A further assay concerns the target Cog6. Conditions: MAPPIT configuration: N-N; pair source set: Finley_Y2H.
Another assay has as its target CROT. Conditions: MAPPIT configuration: N-N; pair source set: Curagen_high_conf.
The target of a further assay is Cda5. Conditions: MAPPIT configuration: N-N; pair source set: Lit-BS-16.
In the next assay the target is CanA1. Conditions: MAPPIT configuration: N-N; pair source set: Lit-BS-16.

± gives the standard deviation of the averaged measurements.
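Also: HEK293T cells with Epo stimulation, STAT-responsive firefly luciferase reporter, fold induction versus unstimulated cells divided by the larger fold induction of two negative controls lacking either bait or prey.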

B1: Caf1-55 (protein)
chain: MVDRSDNAAESFDDAVEERVINEEYKIWKKNTPFLYDLVMTHALEWPSLTAQWLPDVTKQDGKDYSVHRLILGTHTSDEQNHLLIASVQLPSEDAQFDGSHYDNEKGEFGGFGSVCGKIEIEIKINHEGEVNRARYMPQNACVIATKTPSSDVLVFDYTKHPSKPEPSGECQPDLRLRGHQKEGYGLSWNPNLNGYLLSASDDHTICLWDINATPKEHRVIDAKNIFTGHTAVVEDVAWHLLHESLFGSVADDQKLMIWDTRNNNTSKPSHTVDAHTAEVNCLSFNPYSEFILATGSADKTVALWDLRNLKLKLHSFESHKDEIFQVQWSPHNETILASSGTDRRLHVWDLSKIGEEQSTEDAEDGPPELLFIHGGHTAKISDFSWNPNEPWIICSVSEDNIMQVWQMAENVYNDEEPEIPASELETNTA
Take B1: the MAPPIT interaction score is 2.19 (inactive) in the assay with Caf1-55 (MAPPIT configuration: N-C), 1.84 ± 0.68 with Caf1-55 (MAPPIT configuration: N-N) and 2.27 (inactive) in the assay with Rph.

B2: Npc2a (protein)
chain: MLRYAVIACAALVVFAGALEFSDCGSKTGKFTRVAIEGCDTTKAECILKRNTTVSFSIDFALAEEATAVKTVVHGKVLGIEMPFPLANPDACVDSGLKCPLEKDESYRYTATLPVLRSYPKVSVLVKWELQDQDGADIICVEIPAKIQ
B2: the MAPPIT interaction score with Caper was -0.361 (inactive).

B3: Lasp (protein)
chain: MNKTCARCQKVVYPIEELKCLDKTWHKTCFKCTECGMTLNMKTYKGYNKMPYCEAHIPKAKATAIADTPELKRIAENTKIQSNVKYHADFEKAKGKFTQVADDPETLRIKQNTKHISNVAYHGDLEKKAAMEKQRGSAEVSDSSNESEYFSEQLAAEQFSQYAPTASPIPPAATTLHQQQQQLQHQQQQQYQQHQQQLQQQQHQHQHYLQQQQQTLPPPPIQHQQYNTAAITPTYQQLQQQQQQQQQQRAQQQQLHDPYAHYQQPQALRQQQQQQQQQQQQLLQQQAIKQASHLYPTATSQQQQMPPPQSPANPQQQALNSYNEMRSAILQNSHHPSGNSVDQYDQPQQQQHQPQQQSTNPTLVAAQQQQSHHSLLNNNASNGGISHSHHSNINNNGHGSQNQMLPPQMRRSAASVVAYDGNSKQQVAAGPGAAQNHLQQLYASPNYAAVTPSENSINVKQHASNGHMPNQQQQHVAGGSNIGKIADYDPLTDGPRVVPNAGRSSTTLVYSSEPRGNQGGNSVYPKRIGSVSDIDPANGIYGSLTAAEQAHQQQKHQQYYQQVQMMQQQEHPPQQQQMRQQPSYSSLQEKQSRQSTAMRVYRAIYDYEAQDVDEVSFREGDVIFEVESIDSGWMTGRVERTGKTGMLPANYVEQAVI
Take B3: the MAPPIT interaction score in the assay with CHES-1-like was 0.887 (inactive); in the assay with Mf, 3.01 (inactive); in the assay with mri, 1.83 (inactive).

B4: CSN7 (protein)
chain: MTQDMLLGNEEPSKSKETFLEKFCVLAKSSTGAALLDVIRQALEAPNVFVFGELLAEPSVLQLKDGPDSKHFETLNLFAYGTYKEYRAQPEKFIELTPAMQKKLQHLTIVSLAIKAKSIPYALLLSELEIDNVRHLEDIIIEAIYADIIHGKLFQNTRILEVDYAQGRDIPPGYTGQIVETLQAWVNSCDSVSNCIEMQIKYANAEKSKRLINKERVEQDLINLKKVLKSQTSDSDESMQIDTHGPGTSGGLGQSELRKKPSKLRNPRSAAVGLKFSK
As for B4, the MAPPIT interaction score with CSN4 was 1.74 (inactive); with Cog6, -0.342 (inactive).

B5: Usp30 (protein)
chain: MESEKILMAAGVTVAAVVGAFVFWGPSGSRLRQRRGQIAGLHNFGLTCFLNTLLQAMAACPQFIAWLQLYNNASPDRKSLITSMLNTLEVVNGTHATLRGDPYSPGAVLRALNALGWVIPQEEHDAHELFHVLLTCLEEEAIRPQPLGCLSDALPTDNDDNSSLAGTATPVGGFRSFSSMAAGLGASQRIGDQPNRPSSAMLTDFLNMEYDESTSLQRLVRSEAHTPDSPASVCERDGNDRLGSVLLDAVSPGTPFGFPLVSNPDSLATPMLGGERSSRPRLPQSQQQQDEGLNRRVSSSCRSLERLHRGPGRVSIWSNMMPSQVAHPFQGAMGAQIVCNGCGSKSAVRYDKFDSITLNLPPQRRTGLSLGHLLSEYITSEDLSDVKCDSCNETTTHTKSVTFAKLPACLCIHVARTVWLPTGQVCKRKDYVHFPESLSMAPYSFVQPHLNSQAGTPWGSTMSLYSSSLPMNNGVGGGEGFGTMFPKNLYRLLAVVVHSGEANSGHFVTYRRGSLRNAHRWYYTSDTIVREVSIDEVLSVPAYLLFYDRGQQRQLNLR
As to B5, the MAPPIT interaction score in the assay with CROT is 2.05 (inactive).

B6: Cp36 (protein)
chain: MQLGLWFGILAIAATPLVSANYGPAGGHGHGHGHGQYLSGPNAGLEEYVNVASGGNQQAANQIASQAEIQPTPEEARRLGRVQAQLQALNADPNYQKLKNSEDIAESLAETNLASNIRQGKIKVVSPQFVDQHLFRSLLVPSGHNNHQVIATQPLPPIIVHQPGAPPAHVNSGPPTVVRGNPVIYKIKPSVIYQQEVINKVPTPLSLNPVYVKVYKPGKKIEAPLAPVVAPVYSQPREYSQPQGYGSAGAASSAAGAASSADGNAYGNEAPLYNSPAPYGQPNY
Consider B6, for which the MAPPIT interaction score with Cda5 was 0.061 (inactive).

B7: CanB (protein)
chain: MGNETSLPMDMCSNFDADEIRRLGKRFRKLDLDNSGALSIDEFMSLPELQQNPLVQRVIDIFDADGNGEVDFKEFIQGVSQFSVRGDKLSKLRFAFRIYDMDNDGYISNGELFQVLKMMVGNNLKDTQLQQIVDKTICFADKDEDGKISFDEFCSVVGNTDIHKKMVVDV
As to B7, the MAPPIT interaction score in the assay with CanA1 was -0.226 (inactive).

The record behind these values is the supplement of paper PMC10105736.
